A selection: hits, their analogues and other compounds. The true share with any hit is near 5.3%.
PostGolgi ctrl – growth of the yeast control strain, post-Golgi counter-screen; efflux-deficient yeast background strain, growth absorbance A615, 16 h; inhibition, % at 10 µM; 98,000 tested, 5% active
MT1-MMP txn act – MT1-MMP promoter transcription activation; HT1080 MT1-MMP promoter luciferase reporter, luminescence, overnight; stronger effect = higher value; activation factor at 10 µM; 86,000 tested, 0.16% active;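 active = activation factor of at least 2 for MT1-MMP transcription at 10 µM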
PostGolgi yeast – growth inhibition of a yeast mutant, post-Golgi transport screen; post-Golgi transport phenotypic cell assay; inhibition, % at 10 µM; 98,000 tested, 0.9% active; AID 739;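 note: yeast cells grown in 1536-well plates; yeast grown about 18 h at 30C before absorbance read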
Measles CPE – protection of cells from measles virus; protection (pct of control), % at 4 µM; Measles virus-infected cells, CPE protection, absorbance; 140,000 tested, 1.5% active; AID 841; in the data active = protection mostly above about 24%, no sharp cut-off; inactive = mostly below about 26%
Numbers without * were called inactive; . = no result given. Cut-off read from the data, not from the text of the source, unless noted: active = inhibition above about 30%; inactive = the rest.

SMILES | PostGolgi ctrl | MT1-MMP txn act | PostGolgi yeast | Measles CPE
Cc1cccc(OCCC(=O)NCC(=O)Nc2cccc(C)c2C)c1 | . | . | . | 5
O=C(c1n[nH]c(=O)c2ccccc12)N1CCN(C2c3ccccc3-c3ccccc32)CC1 | 33* | . | 12 | 5
CCc1cccc(C)c1NC(=O)CN(C)Cc1ccccc1F | . | . | . | 5
Cc1cccc2cc(CN(Cc3nnnn3Cc3ccco3)C3CCCC3)c3nnnn3c12 | 43* | 1.2 | 17 | 7
COc1ccc(C2C=C(c3cccs3)Nc3nc(CCCO)nn32)cc1 (centres undefined) | 45* | 0.9 | 9 | 2
Cc1ccc(N2C(=O)CC3(CC4C=CC3C4)C2=O)cc1 (centres undefined) | 3 | 1.1 | 23 | 53*
Cn1c(=O)c2c(nc(SCCN3CCCCC3)n2Cc2ccccc2)n(C)c1=O | 2 | 1.2 | 17 | 76*
Cc1cccc(N2C(=O)CC(N3CCN(C(=O)c4ccccc4)CC3)C2=O)c1 (centres undefined) | -2 | 1.1 | -7 | 15
Cc1ccc(C)c(NS(=O)(=O)c2cc(C(=O)NCCC3=CCCCC3)ccc2C)c1 | 14 | . | -8 | 6
COc1ccccc1NCC(O)Cn1c2ccccc2c2ccccc21 (centres undefined) | 57* | 1.2 | 13 | 6
O=C1/C(=C/c2cccs2)N=C(c2cccs2)N1Nc1ccccc1 | 22 | 1.2 | -1 | 10
Cc1sc2ncnc(N3CCC(C)CC3)c2c1C | . | 1.1 | . | 1
Cn1c(C(=O)NCCN2CCc3ccccc3C2)cc2c(=O)n(C)c3ccccc3c21 | 34* | 1.1 | -10 | 9
N#Cc1c(N)c(C#N)c(-c2ccc(O)cc2)c2c1CCCC2 | 34* | 1.1 | 7 | 27
COC(=O)c1ccc(CSc2nnc(C)n2N)o1 | . | . | . | 23
CN(CC(=O)Nc1ccc(C(N)=O)cc1)CC(=O)Nc1ccccc1Cl | . | . | . | 5
Cc1ccc(Nc2nc(N)nc(CN3CCN(c4ccccc4)CC3)n2)cc1Cl | 30* | 1.2 | 16 | 2
COc1cccc(C2CC(c3ccc(C)cc3)Nc3nc(N)nn32)c1 (centres undefined) | 7 | 1.1 | 5 | 40*
Fc1ccc(-n2nnnc2-c2cnc(-c3cccs3)nc2C(F)(F)F)cc1 | 46* | . | 1 | 25
Cc1cc(C)c2cc(CN(CCO)C(=O)Nc3ccc(Cl)cc3)c(=O)[nH]c2c1 | 47* | 1 | 5 | 5
C=CCOC(=O)N1CCN(c2cccc(C(F)(F)F)c2)CC1 | 16 | 1 | -7 | 8
Cc1ccc(CNc2nc3ccccc3n3nnnc23)cc1 | 10 | 1.4 | 4 | 30
C/C(=N\NC(=O)C1CC1c1ccccc1)c1cccs1 (centres undefined) | 1 | . | -4 | 12
Cc1ccc(C(=O)Nc2nc(C)c(C(=O)Nc3ccc4c(c3)CCC4)s2)cc1 | . | . | . | 5
CN(C(=O)c1ccncc1)c1nnc(-c2cnccn2)s1 | 3 | 1.2 | 14 | 32*
SMILES | PostGolgi ctrl | MT1-MMP txn act | PostGolgi yeast | Measles CPE
COc1ccc(C(=O)Nc2ccccc2N2CCN(C(=O)C(C)C)CC2)cc1Cl | 15 | 1.1 | 3 | 9
CCCNC(=O)CC1Sc2ccccc2NC1=O (centres undefined) | 39* | 1.2 | -6 | 13
COc1ccc(OC)c(C2=NOC(C(=O)Nc3cc(C)nn3-c3ccccc3)C2)c1 (centres undefined) | 41* | . | -3 | 3
Cc1nnc(-c2cccc(Br)c2)c2cn(-c3ccc(Br)cc3)nc12 | 49* | . | 64* | 6
CCCCN(C(=O)CSc1cc(C)c2ccccc2n1)c1c(N)n(Cc2ccccc2)c(=O)[nH]c1=O | . | . | . | 14
COc1ccc([N+](=O)[O-])cc1N(CC(=O)NCC1CCCO1)S(C)(=O)=O (centres undefined) | . | . | . | 19
Cn1c(C(=O)NCCN2CCOCC2)cc2c(=O)n(C)c3ccccc3c21 | 18 | 1.1 | -5 | 11
CCOC(=O)CC(=O)Nc1ccc(C(=O)OCC)cc1 | 5 | 1.1 | 2 | 17
O=C(CN1CCOCC1)Nc1cccc(Cl)c1Cl | 2 | 1.2 | 4 | 18
C=CCNC(=S)NNc1nc2c(c(=O)[nH]1)C1(CCCCC1)Cc1ccccc1-2 | . | . | . | 20
COC(=O)CSc1nc2ncccc2[nH]1 | 35* | 1.2 | 6 | 8
Cc1cc(C)c(C)c(S(=O)(=O)NCc2ccco2)c1C | 34* | 1.2 | -4 | 3
CC(C)[C@H](NC(=O)NCCc1ccc(F)cc1)C(=O)O | 4 | 1.2 | -13 | 78*
O=C(COC(=O)c1cccc(NS(=O)(=O)/C=C/c2ccccc2)c1)Nc1ccccc1OC(F)F | . | . | . | 15
CCOC(=O)c1nn(-c2ccccc2F)c(-c2ccccc2)c1C(=O)c1ccccc1 | 32* | . | 8 | 13
COc1ccccc1NC(=O)CN1CCN(C2c3ccccc3-c3ccccc32)CC1 | 27 | 1.1 | 3 | 19
CC1CCCCN1C(=O)CSc1ccc(-c2ccc(F)cc2)nn1 (centres undefined) | 45* | 1.5 | -5 | 15
CC(=O)c1c(C)[nH]c(C(=O)CSc2nc3ccc(C)cc3[nH]2)c1C | 35* | 1.2 | 8 | 21
O=C(c1cc([N+](=O)[O-])ccc1N1CCCCC1)N1CCCCC1 | -2 | . | 0 | 38
CSc1nnc(C)c(=O)n1COC(=O)c1ccc(S(=O)(=O)N2CCCC2)cc1 | . | . | . | 5
O=C(CCCC(=O)OCC(F)(F)C(F)F)Nc1ccc(NC(=O)CCCC(=O)OCC(F)(F)C(F)F)cc1 | 7 | 1.1 | -3 | 42*
Cc1cc(C)c(S(=O)(=O)Nc2ccc3c4c(cccc24)CC3)c(C)c1 | 61* | . | 0 | 3
COc1ccccc1C(=O)Oc1ccc(C(C)C)cc1 | 39* | 1.1 | 0 | 7
CCCc1cc(=O)[nH]c(SCc2ccccc2Cl)n1 | 45* | 1.2 | 4 | 7
CCCCOC(=O)Nc1ccc(C(C)C)cc1 | . | 2.2* | . | 7
SMILES | PostGolgi ctrl | MT1-MMP txn act | PostGolgi yeast | Measles CPE
Cn1cc(C(=O)C(F)(F)F)c2ccccc21 | 13 | . | 23 | 53*
Cc1[nH]c2c(Br)cccc2c1[C@H]1[C@@H](CC#N)C1(C)C | 39* | 1.1 | -4 | 10
O=C(Nc1cccc(C(F)(F)F)c1)c1cc(-c2cccs2)on1 | 11 | 1 | 8 | 67*
COC(=O)[C@@]1(Cc2ccc(OC)cc2)[C@H]2c3cc(C(=O)N4CCCC4)n(Cc4cc(C)n(C)n4)c3C[C@H]2CN1C(=O)c1ccccc1 | . | 1 | . | .
COc1ccc(/C=N/NC(=O)c2nc(-c3ccccc3)cc(-c3ccccc3)n2)cc1OC | 32* | . | 3 | 5
CC(=O)Nc1ccccc1Nc1cc(C#N)c(C#N)cc1[N+](=O)[O-] | . | 1 | . | .
COCCNC(=O)C(=O)NCC1OCCCN1S(=O)(=O)c1cccs1 (centres undefined) | . | . | . | 16
O=C(CN1CCN(c2ccccn2)CC1)N(c1ccccc1)c1ccc2ccccc2c1 | 66* | 1.2 | -9 | 5
COC(=O)N1[C@H](Cc2ccccc2)C=C[C@]1(C)C(=O)NCc1ccc(C)o1 | . | 1 | . | .
COC(=O)c1cccc(NC(=O)CCCOc2cccc(C)c2)c1 | 16 | 1.1 | -6 | 3
O=S(=O)(c1cccc(NC(=S)Nc2ccc(Br)cc2Cl)c1)N1CCOCC1 | 1 | . | 6 | 5
Cc1nn2c3ccccc3n(CCN3CCCCC3)c2nc1=O | . | 1.3 | . | 9

Assay outcomes: PubChem, several laboratories
